This excerpt belongs to a sample that is enriched for hits.
DT40 TDP1 no CPT: qHTS for Inhibitors of human tyrosyl-DNA phosphodiesterase 1 (TDP1): qHTS in cells in absence of CPT; DT40 Tdp1-/- hTDP1 cells, no CPT, ATP luminescence, 48 h; AID 686978, 2013; actives 15% (n = 420,000); Potency, µM (titrated, usually from 46.2 µM), for the others: top-dose activity change, negative = growth inhibition, usual class: inhibitors; further: potency means the concentration at half of the fitted maximal effect; nearly all actives have a fitted effect of over 55% in size
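Compound effects on proliferation are scored in DT40 Tdp1-/-;hTDP1 cells in the absence of CPT. ATP levels (CellTiter-Glo luminescence) are recorded after a ≥48 hr, 37 °C incubation.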
TDP1 cell CPT: growth inhibition of DT40 Tdp1-/-;hTDP1 cells with camptothecin (screen for TDP1 inhibitors); chicken DT40 Tdp1-/-;hTDP1 cells + 20 nM CPT, ATP luminescence, 48 h; AID 686979; Potency, µM (titrated, usually from 46.2 µM), inactives show at the top dose activity change, negative = growth inhibition, most hits filed as inhibitors; actives 12% (n = 420,000); further: potency means the concentration at half of the fitted maximal effect; nearly all actives have a fitted effect of over 55% in size
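Chicken DT40 Tdp1-/- cells stably complemented with human TDP1 were seeded at 400 cells/well in medium containing 20 nM camptothecin, exposed to pin-transferred compounds, and grown at 37 °C for at least 48 hr. Viability was read as ATP luminescence.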
HT1080 IDH1KD tx: HT-1080 IDH1 knockdown cell toxicity (counter line) | HT-1080 IDH1 knockdown viability, ATP luminescence, 48 h | Potency, µM (doses to about 46.1 µM), for the others: at the top dose activity, negative = toxicity, hits mostly cytotoxic | actives 2% (n = 360,000) | AID 686971;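 further: potency means the concentration at half of the fitted maximal effect; 0% = DMSO wells and -100% = cell-free medium wells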
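Knockdown cells (IDH1KD HT-1080) received compounds 2 h after plating at 750 cells/well and were kept 48 h at 37 °C in 5% FBS RPMI. A CellTiter-Glo luminescence read gave % activity for curve fitting.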
HT1080-NT tox: kills 2HG-producing HT-1080-NT fibrosarcoma cells | HT-1080-NT fibrosarcoma viability, CellTiter-Glo ATP luminescence, 48 h | Potency, µM (top dose mostly 46.1 µM), inactives show top-dose activity, negative = less viability, hits mostly cytotoxic | actives 1.6% (n = 360,000);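 further: NT is the 2HG producing partner of a matched IDH1 knockdown line; potency means the concentration at half of the fitted maximal effect; 0% = DMSO-treated cells and -100% = media-only wells without cells; nearly all actives have a fitted effect of over 55% in size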
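Viability of the 2HG-overproducing fibrosarcoma line after 48 hours of compound exposure at 37 degrees C was determined by luminescence with CellTiter-Glo, and concentration-effect curves were then fitted and categorized.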
IL-1B inflam inh: inhibitors of inflammasome signaling (IL-1 beta secretion); activity change, % at 57.5 µM; THP-1 LPS/ATP IL-1B secretion, AlphaLISA, 16 h; active compounds read low; actives 4.7% (n = 360,000); AID 743279; in the data active means activity change below about -50%; inconclusive means mostly about -30% to -49%
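THP-1 cells pretreated 1 hr with compounds (up to 57.5 uM final), then stimulated with LPS (250 ng/mL final) plus ATP (1.25 mM final); secreted IL-1B measured by AlphaLISA after 16 hr, decreased signal indicating inhibition.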
ALOX12 inh: blocks human arachidonate 12S-lipoxygenase. Potency, µM (titrated, usually from 108 µM), inactives show at the highest dose activity change, negative = inhibition, hits mostly inhibitors. P18054. actives 1.1% (n = 580,000). purified 12hLO, xylenol orange hydroperoxide absorbance; further: potency means the concentration at half of the fitted maximal effect
Target sequence (P18054 whole entry, looked up): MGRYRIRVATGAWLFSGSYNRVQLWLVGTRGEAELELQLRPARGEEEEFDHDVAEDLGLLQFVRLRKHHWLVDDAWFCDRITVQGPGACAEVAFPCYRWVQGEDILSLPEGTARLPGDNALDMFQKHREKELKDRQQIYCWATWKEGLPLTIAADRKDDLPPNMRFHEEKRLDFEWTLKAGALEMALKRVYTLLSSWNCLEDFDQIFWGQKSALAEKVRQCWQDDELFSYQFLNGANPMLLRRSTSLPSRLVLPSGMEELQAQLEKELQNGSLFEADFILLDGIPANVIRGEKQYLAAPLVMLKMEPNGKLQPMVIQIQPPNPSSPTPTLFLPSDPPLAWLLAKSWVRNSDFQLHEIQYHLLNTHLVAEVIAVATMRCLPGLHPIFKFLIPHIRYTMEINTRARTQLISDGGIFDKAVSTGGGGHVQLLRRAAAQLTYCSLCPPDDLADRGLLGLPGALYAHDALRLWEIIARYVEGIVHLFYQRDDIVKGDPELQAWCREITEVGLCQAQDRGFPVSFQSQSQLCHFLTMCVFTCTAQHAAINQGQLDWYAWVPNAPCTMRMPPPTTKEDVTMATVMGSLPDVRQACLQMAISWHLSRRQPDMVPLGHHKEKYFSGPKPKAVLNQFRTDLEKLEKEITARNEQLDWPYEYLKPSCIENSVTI
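Hydroperoxide product was detected by ferrous iron/xylenol orange as the 573 to 405 nm absorbance ratio. Arachidonic acid at 40 uM (final) was turned over for 30 min at room temperature by 150 nM human 12hLO, pH 7.0 Hepes buffer, after 15 min compound preincubation.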
* = called active by the depositor. Unless noted, the call rests on the fitted dose curve; in most records, active means well fitted curve in the direction sought with a large enough effect; inconclusive means small, poorly fitted or top-dose-only effect, or another doubt; inactive means no such curve, though single readings can be large; an effect the other way counts as inactive or inconclusive. Unless noted, on the % scale 0 is the no-effect control and ±100 the full control effect.

Screening O=C(NCCc1ccccc1)C(=O)NCC1OCCN1S(=O)(=O)c1ccc(Br)cc1 (stereo not given) returned DT40 TDP1 no CPT 16µM*, TDP1 cell CPT inconclusive, HT1080 IDH1KD tx -4%, HT1080-NT tox -12%, IL-1B inflam inh 6 and ALOX12 inh 3%.
`CC(=O)c1c2c3c(cccc3n(C)c1=O)C(=O)c1ccccc1-2` gave DT40 TDP1 no CPT -6%, TDP1 cell CPT 0%, HT1080 IDH1KD tx -1%, HT1080-NT tox -1% and IL-1B inflam inh 10.
For CC(CNC(=O)Cn1ccc2cc(S(=O)(=O)N3CCCC3)ccc21)c1ccccc1 (stereo not given) the results were DT40 TDP1 no CPT 23µM*, TDP1 cell CPT 18µM*, HT1080 IDH1KD tx -1%, HT1080-NT tox -11%, IL-1B inflam inh 8 and ALOX12 inh 7%.
CSc1ccccc1NC(=O)Nc1ccc(F)c(Cl)c1 was read as DT40 TDP1 no CPT inconclusive, TDP1 cell CPT inconclusive, HT1080 IDH1KD tx 1%, HT1080-NT tox -3%, IL-1B inflam inh inconclusive and ALOX12 inh inconclusive.
Screening Cc1ccc(-c2cc(-c3ccccc3O)nc(N/N=C/c3cccnc3)n2)cc1 returned DT40 TDP1 no CPT 12µM*, TDP1 cell CPT 16µM*, HT1080 IDH1KD tx -3%, HT1080-NT tox inconclusive, IL-1B inflam inh 6 and ALOX12 inh 16%.
`CC1CCCN(C(=O)c2nn(C)c3c2CSc2ccccc2-3)C1` (stereo not given) gave DT40 TDP1 no CPT -1%, TDP1 cell CPT -17%, HT1080 IDH1KD tx 8%, HT1080-NT tox 22%, IL-1B inflam inh -8 and ALOX12 inh inconclusive.
`CC(C)c1nc(C#N)c(NN)o1` gave DT40 TDP1 no CPT -10%, TDP1 cell CPT 0%, HT1080 IDH1KD tx -5%, HT1080-NT tox 8%, IL-1B inflam inh 44 and ALOX12 inh 0%.
CCn1c(C)cc(/C=C2/NC(=O)N(c3ccccc3)C2=O)c1C was read as DT40 TDP1 no CPT inconclusive, TDP1 cell CPT inconclusive, HT1080 IDH1KD tx 11%, HT1080-NT tox 2%, IL-1B inflam inh -10 and ALOX12 inh -8%.
`CN1CCN(c2c([N+](=O)[O-])cnc3ccc(Br)cc23)CC1` gave ALOX12 inh -2%.
For Cc1cccc(OCC(=O)Nc2cccc(OCc3cc(=O)n4cccc(C)c4n3)c2)c1 the results were DT40 TDP1 no CPT 15µM*, TDP1 cell CPT 21µM* and ALOX12 inh -1%.
CC(C)Oc1ccc(F)cc1-c1cc(C(=O)NCc2cc(C(F)(F)F)cc(C(F)(F)F)c2)[nH]n1 was read as DT40 TDP1 no CPT 21µM*, TDP1 cell CPT 18µM*, HT1080 IDH1KD tx inconclusive, HT1080-NT tox inconclusive, IL-1B inflam inh inconclusive and ALOX12 inh -16%.
`COc1ccc(-c2cc3ccc(OS(=O)(=O)c4ccc(F)cc4)cc3oc2=O)cc1OC` gave ALOX12 inh 28%.
CN(C)CCn1c(COc2ccccc2)nc2ccccc21 was read as DT40 TDP1 no CPT -12%, TDP1 cell CPT inconclusive, HT1080 IDH1KD tx 0%, HT1080-NT tox 0%, IL-1B inflam inh -1 and ALOX12 inh 88%.
Screening COc1ccc(CCC(=O)NCc2cc3n(n2)CCN(C(=O)N(C)C)C3)cc1 returned ALOX12 inh -8%.
CCN(Cc1cc(OC)c(OC)c(OC)c1)C(=S)Nc1cccc(SC)c1 was read as DT40 TDP1 no CPT 23µM*, TDP1 cell CPT inconclusive, HT1080 IDH1KD tx -22%, HT1080-NT tox -20%, IL-1B inflam inh 40 and ALOX12 inh 338%.
C/C(CC(=O)Nc1c(Cl)cccc1C(F)(F)F)=N\NC(=O)c1cnccn1 was read as DT40 TDP1 no CPT 3%, TDP1 cell CPT inconclusive, HT1080 IDH1KD tx -1%, HT1080-NT tox -13%, IL-1B inflam inh -1 and ALOX12 inh 3%.
CN(C)CCCN(C(=O)c1ccco1)c1nc2cc3c(cc2s1)OCO3 was read as DT40 TDP1 no CPT 5.2µM*, TDP1 cell CPT 3.7µM*, HT1080 IDH1KD tx inconclusive, HT1080-NT tox inconclusive, IL-1B inflam inh inconclusive and ALOX12 inh -5%.
Cc1nc(-c2ccccc2)sc1C(=O)/C=C/c1ccc(Cl)cc1 was read as DT40 TDP1 no CPT 23µM*, TDP1 cell CPT 15µM*, HT1080 IDH1KD tx 11%, HT1080-NT tox 8%, IL-1B inflam inh -86* and ALOX12 inh 0%.
For CCOC(=O)C1(CCc2ccccc2)CCN(C2Cc3ccccc3C2)CC1 the results were DT40 TDP1 no CPT inconclusive, TDP1 cell CPT inconclusive, HT1080 IDH1KD tx -9%, HT1080-NT tox -12%, IL-1B inflam inh 40 and ALOX12 inh -9%.
Screening Cc1nn(CCc2nc(-c3ccco3)cs2)c2[nH]c(=O)cc(C(F)(F)F)c12 returned DT40 TDP1 no CPT inconclusive, TDP1 cell CPT inconclusive, HT1080 IDH1KD tx -19%, HT1080-NT tox -9%, IL-1B inflam inh 13 and ALOX12 inh 7.9µM*.
`O=C(O)c1cn(-c2ccc(F)cc2)c2cc(N3CCNCC3)c(F)cc2c1=O` gave DT40 TDP1 no CPT 16µM*, TDP1 cell CPT inconclusive, HT1080 IDH1KD tx -2%, HT1080-NT tox -9%, IL-1B inflam inh -13 and ALOX12 inh 21%.
CC1=NN(c2ccccc2)C(=O)C1(C)C was read as DT40 TDP1 no CPT 5%, TDP1 cell CPT 5%, HT1080 IDH1KD tx 11%, HT1080-NT tox 11%, IL-1B inflam inh 17 and ALOX12 inh 367%.
`CCOC(=O)c1[nH]c(C)c(C(=O)OCc2ccccc2F)c1C` gave DT40 TDP1 no CPT 9.2µM*, TDP1 cell CPT 6.5µM*, HT1080 IDH1KD tx 9.2µM*, HT1080-NT tox 12µM*, IL-1B inflam inh 19 and ALOX12 inh -10%.
`CCOc1ccc(C(=O)N2CC(c3nnc(C(C)C)o3)C3(CCOCC3)C2)cc1OCC` (stereo not given) gave ALOX12 inh 71%.
For O=C1CSc2ccc(C(=O)Nc3cccc(S(=O)(=O)Nc4ccc(Br)cc4)c3)cc2N1 the results were DT40 TDP1 no CPT 8.2µM*, TDP1 cell CPT 18µM*, IL-1B inflam inh inconclusive and ALOX12 inh inconclusive.
For O=C1C(NS(=O)(=O)c2cccs2)=C(N2CCN(c3cccc(C(F)(F)F)c3)CC2)C(=O)c2ccccc21 the results were DT40 TDP1 no CPT 23µM*, TDP1 cell CPT 16µM*, HT1080 IDH1KD tx inconclusive, HT1080-NT tox inconclusive, IL-1B inflam inh -24 and ALOX12 inh inconclusive.

Screening results (PubChem)
